# About 79,000 compounds went through this panel and 15% of them were active in at least one assay; those are over-represented in the sample as a whole. Unmarked numbers belong to inactive results. The source made the active and inactive calls. Rule as the data show it: active = growth inhibition above about 70%; inactive = the rest.
# Test: NCI Yeast Anticancer Drug Screen. Data for the bub3 strain (AID 167)
# Details: S. cerevisiae bub3 mutant strain, at 50.0 µM, hits give high values
# Summary of the method: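 Yeast carrying a defined mutation is treated with each compound, and growth is compared with that of vehicle-exposed cells to give inhibition.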
row,SMILES,growth inhibition
1,N#CNC(=Nc1ccccc1)[N](C#N)[Sn]([c]1ccccc1)([c]1ccccc1)[c]1ccccc1,96.5% (active)
2,Cc1cc(Br)cc(C)c1NC(=O)C(=O)CC(=O)c1sc(-n2nc(-c3ccccc3)cc2-c2ccccc2)nc1C,33.8%
3,COc1ccccc1C1c2cc3c(cc2OC(O)(CO)C1C(=O)O)OCO3 (stereo not given) (tested in a mixture with another compound),-20.6%
4,N/C(=N\OC(=O)Nc1ccc(CSc2ccc(Cl)cc2)o1)c1ccccn1,-16.9%
5,COc1cc2c(c(O)c1OC)C(=O)[C@@H]1CCC(=O)N1C2c1ccccc1 (stereo not given in full),11.3%
6,CC(C)OC(=O)N1CCCC1,13.9%
7,COC1=CC(=O)c2ccccc2C1(CCC=C(C)C)C1=NC(C)(C)CO1 (stereo not given),-8.6%
8,CC(C#N)(CCl)OS(=O)(=O)CCCl (stereo not given),48.7%
9,COc1ccc(C(C)Nc2cc(OC)c(OC)c(OC)c2)cc1 (stereo not given),-10.3%
10,c1cc2c3c(c1)ccc1ccc4cccc(c4c13)O2,-3.45%
11,CCCCCCCN1C=CCC(S(=O)(=O)N2CCOCC2)=C1,-16.8%
12,O=c1c2cc([N+](=O)[O-])ccc2sc2ccsc12,-10.6%
13,COc1cc([C@@H]2c3cc4c(cc3[C@](C)(O)[C@H]3COC(=O)[C@H]23)OCO4)cc(OC)c1OC,19.1%
14,CC(C)(/C=N\O)NO,-9.05%
15,CN(C)c1nc(OC2C(C3COC(C)(C)O3)OC3OC(C)(C)OC32)nc(N(C)C)n1 (stereo not given),-4.35%
16,CSc1c(S(C)=O)[nH]c2cc(Br)cc(Br)c12 (stereo not given),89.4% (active)
17,Cc1ccc2cccc(CCOC(=O)c3ccc([N+](=O)[O-])cc3)c2c1,-8.35%
18,CCOc1ccc(N=Cc2cc(Br)ccc2O)cc1,1.15%
19,CCOC(=O)C1(c2ccccc2)CCNC(=O)CC1 (stereo not given),13.5%
20,CN(C)Cc1cc(N=Nc2ccccc2Cl)cc(CN(C)C)c1O,12.3%

row,SMILES,growth inhibition
1,CN(/N=C\c1ccc2ccccc2c1)C1=NCCCCN1,-0.1%
2,Cc1cccc(-c2c3ccccc3cc3ccccc23)c1,2.35%
3,CCOC(=O)C1=C(Nc2ccc(Cl)cc2Cl)OC/C1=N\NS(=O)(=O)c1ccc(C)cc1,-2.45%
4,COc1cc2c(C)cc(=O)oc2c(OCC(O)CN2CCCC2)c1OC (stereo not given),-4.35%
5,CCOC(=O)C(C(=O)OCC)C(C(=O)OCC)(C(=O)OCC)C(C(=O)OCC)C(=O)OCC,-3.65%
6,Nc1ccnc2n[nH]nc12,5.05%
7,CC1(N)CCC(C(C)(C)N)CC1 (stereo not given),2.35%
8,CC1=C(CCC(C)CO)OC2CC3C4CC=C5CC(O)CCC5(C)C4CCC3(C)C12 (stereo not given),6.3%
9,C/C(CC(=O)Nc1ccccn1)=N\c1ccccn1,1.95%
10,O=C(/C=C/c1ccc2c(c1)OCO2)NCc1ccco1,-14.4%
11,O=c1[nH]c(=S)[nH]c2[nH]ccc12,-0.6%
12,Cc1cnc2c(C)ccc([N+](=O)[O-])c2c1NCCCN(C)C,16.9%
13,CCCC1(CCC)NC(=O)N(CC(N)=O)C1=O,-9.1%
14,COC(=O)c1nn(-c2ccccc2)c2nc3ccccc3c-2c1C(=O)OC,20.9%
15,O=C1OCc2cccc3c2-c2c1cccc2C(=O)OC3,-12.5%
16,CC(C)/C=C1\CCC(CN2CCCC2)C1=O (stereo not given),40.7%
17,NCCn1ccnc1,-3.15%
18,S=C1SCN(c2ccc3c(c2)OCO3)CN1c1ccc2c(c1)OCO2,-1.05%
19,O=C(/C=C/c1ccccc1)Nc1ccc([N+](=O)[O-])cc1Cl,26.2%
20,CCC(=O)OCCCCCCOC(=O)CC,19.9%

# From PubChem BioAssay (NCI)
